Growth data for ten compounds are collected here from PubChem BioAssay (NCI).

What all share (test): NCI-60 one-dose screen, 48 h (100 = growth as untreated, 0 = no growth, -100 = all killed)
Common to all, as to settings: 10 µM unless noted

For experiment [1], the system named is SR leukemia.
Experiment [2] relates to OVCAR-8 ovarian.
In experiment [3] the test system is OVCAR-5 ovarian.
For experiment [4], the system named is OVCAR-4 ovarian.
Experiment [5] relates to SK-OV-3 ovarian.
Experiment [6] relates to IGROV1 ovarian.
Experiment [7] relates to OVCAR-3 ovarian.
Experiment [8] concerns HS 578T breast.
The subject of experiment [9] is NCI/ADR-RES ovarian.
Experiment [10] deals with BT-549 breast.
Experiment [11] concerns MDA-MB-435 melanoma.
Experiment [12] deals with SW-620 colon.
Experiment [13] concerns MCF7 breast.
Experiment [14] concerns HCT-116 colon.
Experiment [15] has as its system HCC-2998 colon.
The subject of experiment [16] is KM12 colon.
Experiment [17] concerns T-47D breast.

Structures are written as SMILES. About 83,000 compounds went through this panel and 20% of them were active in at least one assay; those are over-represented in the sample as a whole.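 In brief: 96-well plates, 48 h treatment, single concentration, percent growth endpoint.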 Unmarked numbers belong to inactive results. The source made the active and inactive calls. How the source made its calls: active means growth percent below 10; inactive means the rest.

Consider `CCCCCc1ccc(S(=O)(=O)Nc2ccc3nc(N)oc3c2)cc1`, for which the growth in [1] was 31.1%; in experiment [2], 53.8%; in experiment [3], 99.5%; in [4] it was 27.3%; in [5] it was 81.8%; in experiment [6] it was 68.4%. Besides, the growth was 64.5% in experiment [7]; 73.9% in experiment [8]; 53% in experiment [9]; 61.9% in experiment [10]; 50.3% in experiment [11]; 76.8% in experiment [12]. In addition, the growth was 31.8% in experiment [13], 43% in experiment [14], 98.5% in [15] and 64.1% in experiment [16].
In the case of `CC(=O)N1N=C(c2ccc(Nc3nc(Nc4ccc(F)cc4)nc(Nc4ccc(F)cc4)n3)cc2)CC1c1ccc(N(C)C)cc1` (stereo not given), the growth was -4.86% (active) in experiment [1]; 27.6% in [2]; 78.4% in experiment [3]; 48% in experiment [6]; 69.5% in [7]; 62.9% in [8]. In addition, the growth was 27.5% in experiment [9]; 25% in [17]; 63.9% in experiment [10]; 6.22% (active) in experiment [11]; 42.2% in experiment [13]; 43.3% in [14]. In addition, in experiment [16], the growth was 39.8%.
Consider `O=C(Nc1ccc(Oc2cccc(Cl)c2)c(Cl)c1)c1cccnn1`, for which the growth in experiment [1] was 87%; in [2], 91.7%; in experiment [3], 91.1%; in [4] it was 68.6%; in experiment [5], 102%; in experiment [6], 91.4%. Moreover, the growth in experiment [7] is 85.6%; in experiment [8], 106%; in experiment [9], 85%; in experiment [17], 72.4%; in experiment [10], 98.5%; in [11], 77.6%. Besides, the growth in [12] is 105%; in experiment [13] it was 91.7%; in experiment [14], 66.7%; in [15], 95.2%; in experiment [16] it was 85.3%.
For `C=C1C(=O)O[C@H]2[C@H]1CC/C(COC(=O)/C=C\C(=O)NCc1ccc(Cn3c(=O)sn(CCCCl)c3=O)cc1)=C\CC[C@@]1(C)O[C@@H]21`, the growth in [1] was 66.5%; in [2], 79.9%; in experiment [3], 82.2%; in experiment [4], 74.9%; in [5] it was 97.4%; in [7], 37.4%. For the same compound, the growth in experiment [8] is 88.8%; in experiment [9] it was 93.7%; in experiment [17] it was 61.5%; in experiment [10] it was 88.2%; in experiment [11] it was 52.8%; in [12], 22.1%. For the same compound, the growth in experiment [13] was 41.8%; in [14], 26.6%; in [16] it was 99.4%.
Consider `COc1ccc(C(c2cc(OC)c(OC)c(OC)c2)N2CCCCC2)cc1` (stereo not given), for which the growth in experiment [1] is 18.5%; in experiment [2], 50.1%; in experiment [3], 69.6%; in experiment [4], 69.2%; in experiment [5] it was 16.7%; in [6] it was 47.1%. Also, the growth was 8.29% (active) in experiment [7]; 16.6% in experiment [8]; 24% in [9]; 33.6% in experiment [17]; 49.7% in [10]; -21.8% (active) in experiment [11]. Besides, the growth in experiment [12] was 14.5%; in experiment [13] it was 23.6%; in experiment [14], 29.1%; in experiment [15], 79.6%; in experiment [16], 30.2%.
As for `Brc1ccc(Nc2nc(Nc3cnc4ccccc4c3)c3[nH]cnc3n2)cc1`, the growth in [1] was 63.9%; in [2], 83.9%; in experiment [3] it was 101%; in experiment [4], 73.7%; in [5], 68.2%; in experiment [6] it was 74.7%. In addition, the growth in experiment [7] was 60.2%; in experiment [8] it was 60.9%; in experiment [9], 92.4%; in [17], 52.8%; in experiment [10] it was 48.6%; in experiment [11] it was 96.3%. Also, the growth is 91.9% in experiment [12]; 58% in experiment [13]; 55% in experiment [14]; 103% in experiment [15]; 88.8% in experiment [16].
As for `C=CC(CC(c1ccccc1)(c1ccccc1)c1ccccc1)N(CC)CC` (stereo not given), the growth was -6.97% (active) in experiment [1]; 94% in experiment [2]; 72.5% in experiment [3]; 67.5% in experiment [4]; 72.5% in experiment [5]; 77% in experiment [6]. Further, the growth was 70.1% in experiment [7]; 82.1% in experiment [8]; 66.1% in [9]; 59.3% in [17]; 64.4% in experiment [10]; 79.2% in [11]. Further, the growth in experiment [12] is 55.4%; in experiment [13], 73%; in experiment [14], 43.9%; in [15], 69%; in experiment [16] it was 58.8%.
Regarding `O=C(O)c1cn(C2CC2)c2cc(N3CCN(C(=O)N4CCOCC4)CC3)c(F)cc2c1=O`, the growth in experiment [1] was 116%; in experiment [2], 104%; in experiment [3], 104%; in experiment [4], 106%; in [5], 100%; in experiment [6] it was 94%. For the same compound, the growth is 109% in experiment [7]; 119% in [8]; 105% in experiment [9]; 110% in experiment [17]; 95.7% in [10]; 105% in experiment [11]. In addition, the growth in experiment [12] is 112%; in [13] it was 103%; in experiment [14], 110%; in [16], 104%.
Regarding `Fc1ccc(/C=C/[C@@H]2C[C@@H](F)CCO2)cc1`, the growth in experiment [1] is 61.1%; in experiment [2], 98.4%; in experiment [3], 89.7%; in experiment [4], 119%; in [5] it was 102%; in experiment [7] it was 113%. For the same compound, the growth in experiment [8] was 84.8%; in [17], 101%; in [10], 100%; in [11], 97.9%; in experiment [12], 90.2%; in experiment [13] it was 91.3%. For the same compound, the growth in [14] is 82.2%; in experiment [15], 60.6%; in experiment [16], 105%.
Consider `c1ccc(-c2ccc3c(c2)C2(CCNCC2)CN3)cc1`, for which the growth in experiment [1] was 96%; in experiment [2] it was 99.2%; in experiment [3], 98.1%; in experiment [4], 91.5%; in experiment [5], 79.4%; in experiment [6] it was 73%. Also, the growth in experiment [7] was 86.2%; in experiment [8], 93.6%; in experiment [9], 94.3%; in [17] it was 80.3%; in experiment [10] it was 99.3%; in [11], 106%. In addition, the growth in experiment [12] was 93.6%; in experiment [13], 80.2%; in [14] it was 87.1%; in [15], 103%; in [16], 87.7%.
